# Shown are actives, neighbours in structure and some others; about 3.5% of the full set was active somewhere.
# BoNT-F LC inh – BoNT F light chain protease inhibition; Multiplex microsphere protease cleavage assay, flow cytometry; inhibition, % at 10 µM; 360,000 compounds, 0.22% hits; AID 588497; in the data active = inhibition above about 35%, passing the limit was not always enough; inconclusive = no clear call, values can overlap the other calls; note: plate controls were buffer without enzyme for full effect and enzyme alone for no effect
# BoNT A protease – BoNT A light chain protease inhibition; multiplex microsphere protease substrate cleavage, flow cytometry; inhibition, % at 10 µM; 360,000 compounds, 0.17% hits; note: plate controls were buffer without enzyme for full effect and enzyme alone for no effect
# BJeLR lethal – kills HRASV12-expressing BJeLR cells. BJeLR (HRASV12) viability, CellTiter-Glo ATP luminescence, 48 h. inhibition, % (concentration not given with the values). 300,000 compounds, 0.17% hits. AID 1554; in the data active = inhibition above about 50%; inconclusive = no clear call, values can overlap the other calls
# Anthrax LF prot – inhibitors of Bacillus anthracis lethal factor protease; P15917; multiplex microsphere protease cleavage assay, LF; inhibition, % at 10 µM; 360,000 compounds, 0.12% hits; AID 588501; note: plate controls were buffer without enzyme for full effect and enzyme alone for no effect
# Target sequence (P15917 whole entry, looked up): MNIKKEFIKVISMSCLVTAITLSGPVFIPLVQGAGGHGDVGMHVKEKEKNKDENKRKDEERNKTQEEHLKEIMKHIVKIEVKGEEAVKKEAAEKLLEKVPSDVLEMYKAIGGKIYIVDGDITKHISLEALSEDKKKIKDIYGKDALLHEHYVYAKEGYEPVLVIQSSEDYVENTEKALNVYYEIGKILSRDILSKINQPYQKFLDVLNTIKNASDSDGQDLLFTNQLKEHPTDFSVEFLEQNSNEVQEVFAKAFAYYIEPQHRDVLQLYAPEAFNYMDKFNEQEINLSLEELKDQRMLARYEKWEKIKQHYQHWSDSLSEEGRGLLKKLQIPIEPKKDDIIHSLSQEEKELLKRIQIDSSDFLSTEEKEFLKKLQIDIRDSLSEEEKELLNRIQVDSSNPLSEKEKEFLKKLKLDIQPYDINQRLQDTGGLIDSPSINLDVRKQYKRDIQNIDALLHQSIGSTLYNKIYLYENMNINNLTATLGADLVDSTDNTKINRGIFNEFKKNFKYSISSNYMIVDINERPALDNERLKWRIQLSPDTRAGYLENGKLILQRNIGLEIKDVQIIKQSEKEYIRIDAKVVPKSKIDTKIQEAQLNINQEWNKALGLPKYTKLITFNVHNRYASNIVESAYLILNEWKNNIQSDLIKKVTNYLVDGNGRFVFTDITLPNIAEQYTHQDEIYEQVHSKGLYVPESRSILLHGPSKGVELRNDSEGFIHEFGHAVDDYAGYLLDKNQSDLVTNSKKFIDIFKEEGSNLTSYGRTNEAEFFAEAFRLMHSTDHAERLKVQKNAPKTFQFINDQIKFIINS
# Autofluor counter – flagged as autofluorescent in microsphere protease counterscreen; fluorescence intensity (concentration not given with the values); 360,000 compounds, 3.1% hits; compound autofluorescence counterscreen, microsphere flow cytometry; stronger effect = higher value; in the data active = fluorescence intensity above about 16000; inconclusive = no clear call, values can overlap the other calls
# An asterisk follows results filed as active; ? = inconclusive; nt = no result given. Cut-off read from the data, not from the text of the source, unless noted: active = inhibition above about 30%; inconclusive = no clear call, values can overlap the other calls; inactive = below that.
SMILES,BoNT-F LC inh,BoNT A protease,BJeLR lethal,Anthrax LF prot,Autofluor counter
CCC(C)c1ccccc1NC(=O)COC(=O)c1ccc(C)c(NC(=O)c2ccco2)c1 (stereo unspecified),0.5,-0.4,4.7,-0.4,21016*
COc1cccc(-c2nc3ccc(O)cc3c(=O)o2)c1,-2.8,?,2.7,-0.7,23859*
COc1ccc(NC(=O)c2ccc3ccccc3c2OC)cc1,?,-0.2,-3.2,-10.6,4031
CC1(C(=O)Nc2ccc(Cl)c(C(F)(F)F)c2)Cc2c(-c3ccc4c(c3)OCO4)ccnc2O1 (stereo unspecified),-5.5,0.1,nt,0.2,3448
Cc1ccc(NC(=O)COc2ccccc2CNC(C)(C)CC(C)(C)C)cc1,-2.4,-2.4,-9.3,-16.3,16482*
COC(=O)Cc1ccc(NC(=O)c2ccc(C)c(C)c2)cc1,-0.5,-2.5,-2.4,-0.9,24555*
Cc1nn(C)c(C(=O)Nc2ccc3c(c2)OCO3)c1[N+](=O)[O-],-0.7,1.7,1.7,-0.8,5675
CS(=O)(=O)c1cc(N2CCOCC2)ccc1CNC[C@H]1O[C@@H](n2cnc3c(=O)[nH]c(N)nc32)[C@H](O)[C@@H]1O,-20.3,-3.5,nt,-9.6,6067
COc1cc(OC)cc(C(=O)NN2CCCCC2)c1,-5.7,-4.1,12.5,-0.6,25088*
O=C(NNS(=O)(=O)c1ccc(F)cc1)C1CC(c2cccnc2)=NO1 (stereo unspecified),6.0,0.3,-5.6,-8.5,4001
CCn1c(SCC(=O)Nc2ccc(NC(=O)c3ccco3)c(OC)c2)nc2ccccc2c1=O,-6.4,-4.2,-11.4,-0.7,20994*
Cc1ccc(N2CC(C(=O)NCc3ccc4c(c3)OCO4)CC2=O)cc1C (stereo unspecified),-1.5,?,9.5,-3.2,22630*
CCC(C)NC(=O)CCC(=O)Nc1ccc2nc(N3CCOCC3)cc(C)c2c1 (stereo unspecified),6.5,0.8,7.1,-1.5,2804
Cc1ccc(CC(=O)NCC(C)C)cc1,3.1,1.3,-2.0,1.0,22914*
COc1cc(CO)ccc1Oc1nnnn1-c1ccc(C(N)=O)cc1,15.4,10.3,-0.8,-8.1,16480*
CCCCCC(=O)N1C[C@@H](n2cc(-c3ccc(F)cc3)nn2)[C@H](O)C[C@@H]1c1ccc(C)cc1,-4.6,0.0,nt,-9.5,3902
Cc1cc2cc(CNC(=O)NC3CCCCC3)ccc2n1C,-131.7,23.4,0.5,-106.9,2076
CC(OC(=O)c1cccnc1SCc1cc(=O)n2ccccc2n1)c1ccccn1 (stereo unspecified),-5.0,-3.0,0.2,-3.5,16644*
O=C(C1=C(O)C(=O)N(CCN2CCOCC2)C1c1cccc(O)c1)c1cc2ccccc2o1 (stereo unspecified),12.2,2.8,5.7,-7.1,4754
CCOc1ccccc1NC(=O)CSc1nnc(Cc2cccn2C)n1-c1ccc(F)cc1,-5.8,0.2,-0.4,-5.8,6165
CC1CCCN(Cc2nc3c(c(=O)n(C)c(=O)n3C)n2CC(N)=O)C1 (stereo unspecified),-4.5,-1.8,1.4,-4.3,16667*
CCOC1=C2CN(S(=O)(=O)c3ccc(C)cc3)[C@H](c3ccccc3)C[C@H]2[C@H]2C(=O)N(c3ccccc3)C(=O)[C@H]2C1,2.7,-0.7,nt,-5.6,5385
COc1ccccc1OCC(=O)Nc1ccc(Cl)cc1C(=O)c1ccccc1,-1.3,-1.7,-7.0,-2.7,23660*
CCOc1ccc(C(=O)N2CCN(c3ccccn3)CC2)cc1,nt,nt,-4.0,nt,nt
CC(C)c1cc(C(=O)Nc2cccc(Cl)c2)no1,14.1,14.2,-0.5,-11.9,18450*
SMILES,BoNT-F LC inh,BoNT A protease,BJeLR lethal,Anthrax LF prot,Autofluor counter
CC(NCc1cc(Br)ccc1OCC(N)=O)C12CC3CC(CC(C3)C1)C2 (stereo unspecified),?,-67.9,7.2,-35.9,21485*
Cc1ccc(NC(=O)Cn2nnc(C(=O)NCc3ccccc3)c2N)cc1C,-4.4,-2.8,-0.2,0.1,23778*
COc1cccc(/C=N/Nc2nccnc2Cl)c1O,-8.4,-1.3,18.1,-0.8,3850
COc1cccc(OC)c1C(=O)N1CCN(S(=O)(=O)c2ccccc2)CC1,-0.1,-0.2,-0.7,-3.9,5023
C=CCONC(=O)c1cc(OCC(F)(F)F)ccc1OCC(F)(F)F,-3.0,-3.2,4.5,-2.0,24141*
c1ccc2sc(NC3=NCN(C4CCCCC4)CN3)nc2c1,2.0,-0.7,nt,-6.5,9927
O=C(CSc1nnc(-c2ccc(Cl)cc2)n1-c1ccccc1)N/N=C/c1ccccc1C(=O)O,40.6*,4.5,-2.3,-2.5,4314
Cc1cc(NC(=O)c2c([N+](=O)[O-])cnn2C)no1,-0.5,-1.3,-8.4,-0.2,20559*
CCn1c2ccccc2c2cc(NC(=O)CSc3nnc(-c4ccc(OC)c(OC)c4)n3N)ccc21,-20.0,3.1,-5.5,11.6,?
COCCN(C(=O)COC(=O)CCC(=O)c1ccc(Cl)cc1)c1c(N)n(Cc2ccccc2)c(=O)[nH]c1=O,2.2,3.0,-12.2,-0.3,4748
Cc1nc2c(C(=O)NCc3ccc(F)cc3)c[nH]n2c(=O)c1Cl,-11.8,-0.7,16.1,-0.8,10161
CC1(C(=O)NS(=O)(=O)c2ccc(F)cc2F)CCN1C(=O)C1CCCCC1 (stereo unspecified),-5.6,0.5,nt,-7.7,2858
COc1ccc(S(=O)(=O)N(C)CC(=O)N2CCN(C)CC2)cc1C,-3.6,-2.2,-6.8,-0.4,23309*
Cc1cccc(N2C(=O)CC(N3CCN(c4ccccc4)CC3)C2=O)c1 (stereo unspecified),-9.1,-0.4,13.6,0.4,10121
C=Cc1cnc([N+](=O)[O-])n1C,-2.4,-0.3,nt,1.0,3565
Cc1cc(C)n2nc(C(=O)Nc3ccc4c(c3)OCO4)cc2n1,0.5,2.5,8.6,-5.1,22219*
C=CCn1c(CCNC(=O)c2ccccc2F)nnc1SCc1nc2ccccc2c(=O)[nH]1,-4.1,-2.6,12.5,-1.8,24056*
CN(C)CCN1CCN(C2CN(C3CCCC3)S(=O)(=O)C2)CC1 (stereo unspecified),-7.2,-1.0,nt,-4.0,5709
CC1(C)NC(=O)N(CC(O)COc2ccccc2C(=O)Nc2ccccc2)C1=O (stereo unspecified),-6.1,-2.7,-3.9,-1.8,23718*
CN(Cc1ccccc1)C(=O)CSc1nnc(-c2ccco2)n1-c1ccccc1,-0.5,-1.5,-4.2,-1.3,19956*
Fc1ccccc1OCCCN1CCOCC1,12.2,8.8,-7.3,-15.8,17023*
O=C(Nc1cccc(O)c1)C1CC(c2ccc(Cl)cc2)=NO1 (stereo unspecified),-15.5,-3.3,3.7,-14.3,4480
COc1ccc(-n2c(O)c(C(C)=NCCN3CCNCC3)c(=O)[nH]c2=O)cc1,6.0,3.2,6.6,0.7,22171*
O=C(O)Cc1ccc(N2N=C(c3ccccc3)CC2=O)cc1,-14.5,-1.2,nt,-12.9,4488
COc1cccc(-n2c(SCC(=O)Nc3sc4c(c3C(N)=O)CCC4)nc3ccccc3c2=O)c1,-1.8,-0.7,2.4,-2.9,16606*
COc1cc(/C=N/Nc2ccc(Cl)c(C(=O)O)c2)ccc1OCC(=O)N1C(C)CCCC1C (stereo unspecified),2.3,0.6,-1.7,-0.7,4126
CCc1ccc(NC(=O)CCCOc2cc(=O)n(C)c3ccccc23)cc1,-1.8,-0.2,nt,-4.1,3765
CCN(CC)C(=O)CSc1nc2c(sc(=S)n2Cc2ccco2)c(=O)n1-c1ccccc1,-1.8,-0.3,4.1,-2.0,20976*
COc1cc(C(=O)N2CCC(NC(=O)C(Cc3ccccc3C)NC(C)=O)CC2)cc(OC)c1OC (stereo unspecified),-1.8,?,-4.6,1.1,21354*
